Three compounds from PubChem BioAssay AID743320 (Broad Institute, 2014) can be followed below.

Results with a measured potency or affinity are listed apart. Activity calls are given as the source filed them.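 The calls were made as follows: active = signal drop whose fitted half-maximal potency is at most twice the top valid dose tested; inconclusive = flat curve inhibiting 30 to 70 percent, or a poor fit; inactive = the rest.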

The target of the test is Endoplasmic reticulum aminopeptidase 2 (Homo sapiens) (UniProt Q6P179). As to the kind of experiment: ERAP2 aminopeptidase inhibitors, dose response, selectivity assay for selective ERAP1 modulator project, biochemical, fluorescence plate reader, cherry-picked, set 2 (AID 743320).
Endoplasmic reticulum aminopeptidase 2 (Homo sapiens), sequence (Q6P179 whole entry, looked up): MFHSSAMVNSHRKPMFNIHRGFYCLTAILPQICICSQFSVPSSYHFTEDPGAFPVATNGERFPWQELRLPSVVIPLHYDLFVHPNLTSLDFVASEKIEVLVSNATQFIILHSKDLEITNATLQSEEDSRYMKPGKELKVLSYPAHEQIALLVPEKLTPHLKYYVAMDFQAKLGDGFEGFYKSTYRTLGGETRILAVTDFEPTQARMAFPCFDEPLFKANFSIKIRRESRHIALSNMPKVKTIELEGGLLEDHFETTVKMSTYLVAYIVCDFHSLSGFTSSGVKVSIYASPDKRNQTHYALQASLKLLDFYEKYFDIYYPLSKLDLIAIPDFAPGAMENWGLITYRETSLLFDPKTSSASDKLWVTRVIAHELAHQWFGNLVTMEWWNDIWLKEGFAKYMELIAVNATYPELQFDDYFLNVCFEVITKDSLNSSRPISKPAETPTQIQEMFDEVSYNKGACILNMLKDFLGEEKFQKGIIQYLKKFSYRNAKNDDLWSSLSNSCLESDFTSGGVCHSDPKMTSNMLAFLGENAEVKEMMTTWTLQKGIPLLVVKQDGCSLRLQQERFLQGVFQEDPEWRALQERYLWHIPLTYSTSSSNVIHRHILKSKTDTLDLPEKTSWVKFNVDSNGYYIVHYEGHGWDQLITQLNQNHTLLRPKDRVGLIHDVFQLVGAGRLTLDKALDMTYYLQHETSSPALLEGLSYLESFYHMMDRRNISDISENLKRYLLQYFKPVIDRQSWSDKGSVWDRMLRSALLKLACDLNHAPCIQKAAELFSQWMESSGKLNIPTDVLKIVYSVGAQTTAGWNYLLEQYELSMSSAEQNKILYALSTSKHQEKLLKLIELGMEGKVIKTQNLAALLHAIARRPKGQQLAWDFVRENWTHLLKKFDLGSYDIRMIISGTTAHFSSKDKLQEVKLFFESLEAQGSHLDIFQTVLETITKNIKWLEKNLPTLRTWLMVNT

Regarding `Cc1cc(=O)oc2cc(OCC(=O)N3CCN(C(C)c4ccccc4)CC3)c(Cl)cc12` (stereo not drawn), the outcome was inactive. Take `CCN(CCCl)c1cc(CN(C)C)cc(NC(=O)c2ccc(C(=O)Nc3cc(CN(C)C)cc(N(CC)CCCl)c3)cc2)c1`: the outcome was inactive. In the case of `N#Cc1c(N2CCNCC2)nc(-c2ccco2)c2c1CCCC2`, the compound was called inactive.
